# A selection: hits, their analogues and other compounds. The true share with any hit is near 21%.
# NS1 function inh – qHTS Assay for Inhibitors of Influenza NS1 Protein Function. Potency, µM (top dose mostly 46.1 µM), inactives show at the top dose activity, positive = more growth. hit rate 0.4% among 270,000; calls by dose curve; further: potency means the concentration at half of the fitted maximal effect; actives are rising curves; nearly all actives have a fitted effect of over 50% in size
#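 OD600 was taken as the measure of yeast growth restored by compound in an NS1-expressing S. cerevisiae strain. Cells had been washed out of glucose medium and diluted 1:100 into galactose -URA medium, pH 6.0.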
# Pf growth 48h – Primary qHTS for delayed death inhibitors of the malarial parasite plastid, 48 hour incubation | P. falciparum luciferase growth in erythrocytes, 48 h | Potency, µM (highest dose often 28.7 µM), without a hit: at the top dose activity change, negative = inhibition, most hits filed as inhibitors | hit rate 5.9% among 310,000 | AID 504832, 2011; further: potency means the concentration at half of the fitted maximal effect; on the % scale 0 is the no-effect control and ±100 the full control effect
#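 First compound was added to culture medium, then infected red cells at 0.1% parasitemia and 2% hematocrit (final). After incubation at 37 C under 5% CO2, luciferase detection reagent was dispensed and light output recorded.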
# CHX counter – Cycloheximide Counterscreen for Small Molecule Inhibitors of Shiga Toxin | cell reporter, cycloheximide protein synthesis inhibition counterscreen | max response, % | hit rate 12% among 300,000 | AID 2314, 2010; in the data active means max response mostly above about 13%, no sharp cut-off; inactive means mostly below about 14%; further: read at 38.3 µM for the half of the compounds with a filed dose; 0% is about no effect
# Pf growth 96h – Primary qHTS for delayed death inhibitors of the malarial parasite plastid, 96 hour incubation; P. falciparum luciferase reporter growth, 96 h; Potency, µM (doses to about 28.7 µM), for the others: top-dose activity change, negative = inhibition, most hits filed as inhibitors; hit rate 6.9% among 320,000; further: potency means the concentration at half of the fitted maximal effect; on the % scale 0 is the no-effect control and ±100 the full control effect
#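 Cell-based qHTS: luciferase-tagged P. falciparum in erythrocytes (2% hematocrit, 0.05% parasitemia final) incubated with compounds for 96 hours, 37 C, 5% CO2; luciferase detection reagent then added and luminescence measured.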
# Sm TGR block – qHTS Assay for the Inhibitors of Schistosoma Mansoni Peroxiredoxins. hit rate 3% among 360,000. Potency, µM (doses to about 114 µM), inactives show at the highest dose activity change, negative = inhibition, hits mostly inhibitors. Schistosoma mansoni thioredoxin glutathione reductase (TGR), Q962Y6. purified TGR, DTNB reduction, TNB absorbance 405 nm; further: potency means the concentration at half of the fitted maximal effect; on the % scale 0 is the no-effect control and ±100 the full control effect; nearly all actives have a fitted effect of over 60% in size
#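 First, TGR (20 nM dispensed) and NADPH were mixed with compound. Second, a 15 min room-temperature incubation followed. Third, further NADPH and then DTNB were added to start the reaction. Finally, TNB absorbance was monitored kinetically.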
# Shiga inhibitor – A qHTS for Small Molecule Inhibitors of Shiga Toxin | AID 2315, 2010 | Vero cells, Shiga toxin protein synthesis inhibition reporter | inhibition, % at 38.7 µM | hit rate 9.2% among 290,000; in the data active means inhibition mostly above about 28%, no sharp cut-off; inactive means mostly below about 43%; further: 0% is about no effect
# Active calls of the source: *; ? = inconclusive; . = no result given; + = active, no number. Unless noted, the call rests on the fitted dose curve; in most records, active means well fitted curve in the direction sought with a large enough effect; inconclusive means small, poorly fitted or top-dose-only effect, or another doubt; inactive means no such curve, though single readings can be large; an effect the other way counts as inactive or inconclusive.
SMILES,NS1 function inh,Pf growth 48h,CHX counter,Pf growth 96h,Sm TGR block,Shiga inhibitor
COc1ccc(C2NCCc3sccc32)cc1 (stereo unspecified),5.3%,17.7%,-4.3,-1.6%,.,-5.8
O=S(=O)(c1ccccc1F)N1CCN(Cc2nc3ccccc3[nH]2)CC1,?,-12.4%,2.7,.,-0.1%,-10.6
Nc1cc(Cl)nc(N/N=C/c2c(O)ccc3ccccc23)n1,9.9%,?,26.3*,?,-0.1%,116.4*
Cc1ccc(C(=O)NCCCNC(=O)c2ccco2)cc1,-11.9%,19.1%,-2.5,-3.9%,0.4%,-10.8
c1ccc(CCNc2ncnc3scc(C4COc5ccccc5O4)c23)cc1 (stereo unspecified),9.4%,.,-3.1,14.7µM*,4.9%,-3.6
O=C(CN1CCOCC1)Nc1ccc(-c2nc3ccccc3[nH]2)cc1,0.4%,66.7%,26.6*,6.1%,-1.8%,75.9*
CN(Cc1c(F)cccc1Cl)C(=O)CNC(=O)c1cccs1,5.1%,56.7%,39.1*,?,4.0%,93.9*
CC(C)OC(=O)c1ccc(N)cc1,0.7%,35.9%,8.4,36.6%,12.8%,24.9
Nc1ccccc1SCC(=O)Nc1nccs1,0.5%,29.7%,3.8,5.4%,18.3%,10.0
C/C(CCC(C)C)=N\NC(=S)NCc1ccccc1,.,?,9.9,?,5.7%,-3.9
COc1ccc(-n2c(SCC(=O)Nc3ccc([N+](=O)[O-])cc3OC)nc3ccccc32)cc1,-4.6%,?,8.9,-1.0%,1.1%,-3.9
Cc1cccc(OC2(c3ccccc3)OC(=O)c3ccccc32)c1C (stereo unspecified),25.1%,?,-3.0,9.28µM*,1.1%,3.1
Cc1nc2nc(CNC(=O)c3cccc(F)c3)nn2c(C)c1CCC(=O)Nc1cccc(Cl)c1,.,.,.,.,1.1%,.
CC(=O)c1ccc2c(c1)C1C(Cl)C(Sc3ccccc3[N+](=O)[O-])CC1C(C(=O)O)N2 (stereo unspecified),15.2%,-23.2%,-3.2,2.62µM*,?,-8.0
CCOC(=O)CNS(=O)(=O)c1ccc(F)cc1Br,.,.,-5.2,.,.,1.8
O=C(NNC(=O)C1CCCCC1)c1ccco1,.,-2.2%,5.6,?,-0.8%,6.1
CC(=O)c1cccc(NC(=O)CSc2nc(=O)n(CCN3CCOCC3)c3c2CCCC3)c1,.,?,.,?,7.3%,.
COCC(=O)N1CCC(Oc2ccc(C(=O)N3C[C@@H]4CCC[C@H]3C4)cc2)CC1,-2.6%,?,2.0,-5.7%,1.6%,2.2
C/C(=N\NC(=O)C(O)c1ccccc1)c1ccc(Cl)cc1 (stereo unspecified),6.3%,-19.0%,7.4,4.15µM*,21.4%,16.1
COc1ccc(CC(=O)NNC(=O)CCc2ccccc2)cc1OC,.,51.5%,-4.4,13.1µM*,6.4%,11.6
COc1ccc(S(=O)(=O)N2CCC(C(=O)Nc3ccc(F)cc3)CC2)c2cccnc12,.,1.04µM*,2.1,0.3%,0.8%,-9.6
N#CCSc1nc2ccccc2c2nc3ccccc3n12,-20.8%,?,5.1,7.38µM*,-2.6%,+
COc1ccc(/C=N/NC(=O)c2ccc(CSc3nncn3C)cc2)cc1OC,.,?,-1.2,?,0.1%,-3.8
Cc1ccccc1C(OCCN(C(C)C)C(C)C)c1ccccc1 (stereo unspecified),-9.6%,?,-1.7,?,-16.6%,3.1
S=C1NNC2(NN1)C1CC3CC(C1)CC2C3,-6.0%,-14.5%,31.7*,-14.0%,-1.1%,44.7*
O=C(CSCC(=O)Nc1ccccc1)N/N=C/c1c(O)ccc2ccccc12,-3.5%,2.62µM*,19.4,1.85µM*,-12.6%,7.8
CCOc1cc(-c2noc(CCC(=O)NCCc3ccccc3)n2)ccc1OC,-26.7%,0.0%,-3.5,2.62µM*,5.8%,-7.0
COc1ccc(C(=O)N/N=C/c2ccccc2OC(=O)c2ccccc2)cc1,-15.1%,?,33.4*,1.9%,-0.6%,41.2*
COC(=O)Nc1nnc(-c2ccccc2OC)s1,-7.9%,124.3%,37.9*,161.6%,2.1%,74.3*
